Results reported in PubChem BioAssay (NCI).
About 83,000 compounds went through this panel and 20% of them were active in at least one assay; those are over-represented in the sample as a whole.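 Activity criterion: percent growth below 10, measured after cells in 96-well plates were exposed to a single compound concentration for 48 hours.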 A number with no mark means an inactive call. Calls of active or inactive are those of the source.

How the values were obtained:
Assay in all cases: NCI-60 one-dose screen, 48 h (100 = growth as untreated, 0 = no growth, -100 = all killed)
Details in all cases: 10 µM unless noted
[1] = tested on: SR leukemia
[2] = tested on: RPMI-8226 leukemia
[3] = tested on: OVCAR-8 ovarian
[4] = tested on: OVCAR-5 ovarian
[5] = tested on: OVCAR-4 ovarian
[6] = tested on: SK-OV-3 ovarian
[7] = tested on: IGROV1 ovarian
[8] = tested on: OVCAR-3 ovarian
[9] = tested on: HS 578T breast
[10] = tested on: NCI/ADR-RES ovarian
[11] = tested on: T-47D breast
[12] = tested on: MDA-MB-435 melanoma
[13] = tested on: SW-620 colon
[14] = tested on: MCF7 breast
[15] = tested on: HCT-116 colon
[16] = tested on: HCC-2998 colon
[17] = tested on: KM12 colon
[18] = tested on: BT-549 breast

SMILES | growth [1] | growth [2] | growth [3] | growth [4] | growth [5] | growth [6] | growth [7] | growth [8] | growth [9] [%] | growth [10] | growth [11] | growth [12] | growth [13] | growth [14] | growth [15] | growth [16] | growth [17] | growth [18]
C/C(=C\c1ccc(OCC(=O)O)c(Cl)c1Cl)[N+](=O)[O-] | 72.1% | 99.7% | 93.7% | 113% | 114% | 94% | 133% | 99.9% | 107 | 102% | 100% | 106% | 114% | 103% | 109% | 97.1% | 104% | 
CC(NNC(C)c1ccccc1)c1ccccc1 (stereo unspecified) | 91.9% | 97.8% | 115% | 107% | 112% | 110% | 117% | 118% | 128 | 105% |  | 112% | 96.1% | 113% | 107% | 103% | 115% | 113%
c1ccc(-c2nnc(-c3ccccn3)s2)nc1 | 96.7% | 54.8% | 94% | 92.2% | 91.5% | 95.2% | 80.7% | 95.5% | 142 | 83% | 33.9% | 105% | 99.8% | 28.6% | 86.8% | 46.2% | 97.3% | 
S=C1CC(=S)NC(=S)N1 | 109% | 122% | 104% | 110% | 99% | 111% | 96.7% | 116% | 101 | 105% |  | 112% | 98.2% | 94.1% | 105% | 104% | 98.9% | 110%
CCOC(=O)C1CCNC(=O)C1=O (stereo unspecified) | 88.9% | 96.8% | 110% | 104% | 119% | 117% | 130% | 122% | 119 | 105% |  | 113% | 108% | 107% | 107% | 104% | 109% | 107%
CC(C)CC1NC(C)(C)CO1 (stereo unspecified) | 124% | 103% | 105% | 114% | 111% | 110% | 112% | 106% | 142 | 104% |  | 113% | 106% | 104% | 114% | 102% | 110% | 116%
C/C(=N/NC(=S)Nc1ccccc1)c1nc2ccc(Cl)cc2[nH]1 | -36.1% (active) | 5.52% (active) | -39.8% (active) | -35.8% (active) | -79.3% (active) | -17.7% (active) | 7.58% (active) | -59.5% (active) |  | -12.7% (active) | -68.3% (active) | -84.5% (active) | -76.9% (active) | -85.4% (active) | -27% (active) | -89.9% (active) | -82.5% (active) | -94.9% (active)
CC(C)(C)n1cc(-c2ccnc(NCCCNS(=O)(=O)c3ccc(C(F)(F)F)cc3)c2)c(-c2cccc(O)c2)n1 | -7.63% (active) | -9.47% (active) | 28% | 36.1% | 41.7% | 70.1% | 31.3% | 42.5% | 23.5 | 34.6% | 31.3% | 32.2% | 0.471% (active) |  | 16.1% | -63% (active) | -14.2% (active) | 
CN(C)c1ncnc2c1ccn2C1OC(CO)C(O)C1O (stereo unspecified) | 89.5% | 83.7% | 0.899% (active) | 39.5% | 33.3% | 33.7% | -0.957% (active) | 25.9% | 17.5 | 1.88% (active) |  | 62.3% |  | -7.76% (active) | 37% | 22.7% | 84.1% | 57.3%
